# Tested on: HpdA/P_H16_RS24175 L-tyrosine biosensor (pEH158)
# Test: relative induction of RFP reporter vs primary effector (background-corrected); higher = stronger activation of the biosensor
# Settings: inducer concentration 5 mM; 6 h; Cupriavidus necator H16; minimal medium + 0.4% gluconate
# Procedure: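 C. necator H16 strains, each carrying one of 21 transcription factor/inducible promoter–mRFP biosensor plasmids, were grown in minimal medium in 96-well plates (robotic platform). Each was exposed to 46 structurally or metabolically related compounds at 5 mM at 30 °C. OD-normalised RFP fluorescence was read 6 h later and expressed as relative induction (%) = 100 × (FL compound − FL uninduced)/(FL primary inducer − FL uninduced); mean of n=4.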
# 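Note: RFP excited at 585 nm with emission read at 620 nm, culture medium blanks subtracted from fluorescence and absorbance prior to normalisation.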
row,Structure (SMILES),relative induction of RFP reporter
1,O=S(=O)(O)CCO [isethionate],-0.112%
2,CC(=O)CCC(=O)O [levulinic acid],-0.244%
3,CCC(=O)O [propanoate],-0.0944%
4,O=C(O)C[C@H](O)C(=O)O [L-malate],-0.0258%
5,Oc1cccc(O)c1 [resorcinol],-0.0108%
6,"O=C(O)c1c(O)cccc1O [2,6-dihydroxybenzoate]",0.0687%
7,OC[C@@H](O)[C@@H](O)[C@H](O)[C@H](O)CO [D-mannitol],-0.117%
8,O=C(O)c1cc(=O)c2ccccc2[nH]1 [kynurenate],-0.151%
9,C[C@H](O)C(=O)O [L-lactate],-0.188%
10,"NCC(N)C(=O)O (stereo not given) [2,3-diaminopropanoate]",0.123%
11,O=c1cc[nH]c(=O)[nH]1 [uracil],-0.0253%
12,Oc1ccc(O)cc1 [hydroquinone],0.0801%
13,O=C(O)C(O)c1ccccc1 (stereo not given) [mandelic acid],0.0552%
14,Oc1ccccc1O [catechol],0.0942%
15,"O=C(O)/C=C\C=C/C(=O)O [cis,cis-muconate]",0.00769%
16,NCC(O)C(=O)O (stereo not given) [3-amino-2-hydroxypropanoate],-0.0973%
17,O=C(O)CC(CC(=O)O)C(=O)O [tricarballylate],-0.173%
18,N[C@@H](Cc1c[nH]c2ccccc12)C(=O)O [L-tryptophan],0.00902%
19,O=C(O)c1cccnc1 [nicotinate],-0.141%
20,NCCS(=O)(=O)O [taurine],-0.19%

row,Structure (SMILES),relative induction of RFP reporter
1,C[C@@H](O)C(=O)O [D-lactate],-0.202%
2,O=C(O)CC(=O)C(=O)O [oxaloacetate],-0.115%
3,O=CC(=O)O [glyoxylate],-0.0503%
4,N[C@@H](CC(=O)O)C(=O)O [L-aspartate],-0.107%
5,NCCc1ccc(O)c(O)c1 [dopamine],-0.023%
6,O=C(O)C1CCCC1 [cyclopentane-1-carboxylate],0.108%
7,O=C(O)C1=CCCCC1 [cyclohexene-1-carboxylate],0.0248%
8,O=C(O)/C=C/C(=O)O [fumarate],-0.0945%
9,O=C(O)CCC(=O)O [succinate],-0.126%
10,Cn1c(=O)c2c(ncn2C)n(C)c1=O [caffeine],0.103%
11,NC(=O)CC[C@H](N)C(=O)O [L-glutamine],-0.216%
12,O=C(O)c1ccc(O)cc1 [4-hydroxybenzoate],-0.0931%
13,O=C(O)C1=C[C@@H](O)[C@@H](O)[C@H](O)C1 [shikimate],0.167%
14,CCCC(=O)O [butyric acid],-0.166%
15,"NC(C(=O)O)c1ccccc1 (racemic) [D,L-2-phenylglycine]",0.0147%
16,NCC(=O)O [glycine],-0.0404%
17,Cn1cnc2c1c(=O)[nH]c(=O)n2C [theobromine],0.0337%
18,CC(N)CC(=O)O (stereo not given) [3-aminobutanoate],-0.135%
19,O=C(O)CNC(=O)c1ccccc1 [N-benzoylglycine],-0.186%
20,C[C@H](N)C(=O)O [L-alanine],-0.194%
